Values joined by “and” are separate entries in the source; they are usually repeats but may differ in a detail not shown here. Identical values can stand only once. Results filed as inconclusive are left out. Some structures have more than one record in an assay (separate samples or runs), and their calls can disagree. Active and inactive are the calls of the source. Calls follow the shape of the dose curve; as a rule, active = well fitted curve in the direction sought with a large enough effect; inconclusive = small, poorly fitted or top-dose-only effect, or another doubt; inactive = no such curve, though single readings can be large; an effect the other way counts as inactive or inconclusive. Non-standard residues stand in square brackets, D forms with d. Residues, ends and D or L forms follow the SMILES beside them. *: point of attachment. Sta = CC(C)C[C@H](N)[C@@H](O)CC(=O)O; Isovaleryl = CC(C)CC(=O)*
Columns and labels:
[1] = test system: MKL-1; assay: qHTS assay to identify novel small-molecules to repurpose for Merkel cell carcinoma treatment (AID 1296009); settings: MCC and control cell lines, CellTiter-Glo viability, 72 h; series mostly up to 46 µM; also: nearly all actives have a fitted effect of over 60% in size
In short: (§1)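 Dose-response viability screen; 72 hr exposure at 37 degree celsius; CellTiter-Glo added, 10 min room temperature, luminescence read; RLUs scaled between no-cell and DMSO wells.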

[2] = test system: MKL-2; assay: as above; settings: MCC and control cell lines, CellTiter-Glo viability, 72 h; series mostly up to 46 µM
In short: as §1

[3] = test system: UISO; assay: as above; settings: MCC and control cell lines, CellTiter-Glo viability, 72 h; series mostly up to 46 µM
In short: as §1

[4] = test system: WaGa; assay: as above; settings: MCC and control cell lines, CellTiter-Glo viability, 72 h; series mostly up to 46 µM
In short: as §1

[5] = test system: C33A; assay: Primary qHTS to identify gynecologic anti-cancer compounds using libraries of approved drugs and bioactive compounds (AID 1345084); settings: Gynecologic cancer cell panel viability, ATPlite luminescence, 48 h; series mostly up to 57.5 µM; also: nearly all actives have a fitted effect of over 55% in size
In short: (§2)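 Cell viability after 48 h drug treatment, ATPlite luminescence readout; five doses.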

[6] = test system: CASKI; assay: as above; settings: Gynecologic cancer cell panel viability, ATPlite luminescence, 48 h; series mostly up to 57.5 µM
In short: as §2

[7] = test system: Es-2; assay: as above; settings: Gynecologic cancer cell panel viability, ATPlite luminescence, 48 h; series mostly up to 57.5 µM
In short: as §2

[8] = test system: HeLa; assay: as above; settings: Gynecologic cancer cell panel viability, ATPlite luminescence, 48 h; series mostly up to 57.5 µM
In short: as §2

[9] = test system: Hek293T; assay: as above; settings: Gynecologic cancer cell panel viability, ATPlite luminescence, 48 h, control line for the selectivity index; series mostly up to 57.5 µM
In short: as §2

[10] = test system: JEG-3; assay: as above; settings: Gynecologic cancer cell panel viability, ATPlite luminescence, 48 h; series mostly up to 57.5 µM
In short: as §2

[11] = test system: OV90; assay: as above; settings: Gynecologic cancer cell panel viability, ATPlite luminescence, 48 h; series mostly up to 57.5 µM
In short: as §2

[12] = test system: PA-1; assay: as above; settings: Gynecologic cancer cell panel viability, ATPlite luminescence, 48 h; series mostly up to 57.5 µM
In short: as §2

[13] = test system: Tov-21-G; assay: as above; settings: Gynecologic cancer cell panel viability, ATPlite luminescence, 48 h; series mostly up to 57.5 µM
In short: as §2

[14] = test system: Tov112D; assay: as above; settings: Gynecologic cancer cell panel viability, ATPlite luminescence, 48 h; series mostly up to 57.5 µM
In short: as §2

[15] = Drug repurposing screens with cells derived from glioblastoma tumor samples (AID 1345199); settings: GBM patient neurospheres viability, ATP luminescence, 48 h; also: nearly all actives have a fitted effect of over 40% in size; as to activity, negative = cell killing: % is scaled to controls: 0 for no effect and ±100 for the full control effect
In short: (§3)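 Primary testing used CD133+ neurospheres from four GBM patients, seven concentrations, 48 h exposure and ATP-based viability; confirmation added three slower-growing patient lines.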

[16] = test system: astro; assay: as above; settings: viability, ATP luminescence, 48 h; series mostly up to 45.9 µM
In short: as §3

[17] = test system: CAOV3; assay: Primary qHTS to identify gynecologic anti-cancer compounds using libraries of approved drugs and bioactive compounds (AID 1345084); settings: Gynecologic cancer cell panel viability, ATPlite luminescence, 48 h; series mostly up to 57.5 µM; also: nearly all actives have a fitted effect of over 55% in size
In short: as §2

[18] = qHTS assay to identify inhibitors of the type 1 interferon - major histocompatibility complex class I in skeletal muscle: Counter screen cell viability and HiBit confirmation (AID 1347412); settings: iHSKM muscle cells + IFN-b, HiBiT or CellTiter-Glo, 24 h; Viability; also: nearly all actives have a fitted effect of over 60% in size
In short: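 HLA-B*08:01–HiBiT knock-in immortalized human myoblasts (C25cl48) stimulated with 4.0 ng/ml human IFN-beta and dosed with compound in a 12-point 1:3 titration (top final 46 uM). After 24 hrs at 37 C, HiBiT lytic luminescence or CellTiter Glo ATP read out.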

[19] = test system: SKOV3; assay: Primary qHTS to identify gynecologic anti-cancer compounds using libraries of approved drugs and bioactive compounds (AID 1345084); settings: Gynecologic cancer cell panel viability, ATPlite luminescence, 48 h; series mostly up to 57.5 µM; also: nearly all actives have a fitted effect of over 55% in size
In short: as §2

[20] = at 20 µM (top of the series), tumour line C
[21] = at 21.2 µM (top of the series), tumour line B
[22] = at 21.2 µM (top of the series), tumour line D
[23] = at 45.9 µM (top of the series), tumour line B
[24] = at 45.9 µM (top of the series), tumour line D
[25] = at 46.1 µM (top of the series), tumour line C
[26] = at 21.3 µM (top of the series), tumour line A
[27] = at 46 µM (top of the series), tumour line A
Potency is read from the fitted curve at half-maximal effect.

Cc1cc(=O)oc2cc(O)ccc12
inactive: Potency [1] | Potency [2] | Potency [3] | Potency [4] | Potency [5] | Potency [6] | Potency [7] | Potency [8] | Potency [9] | Potency [10] | Potency [11] | Potency [12] | Potency [13] | Potency [14] | activity, negative = cell killing [15, 20] -8.91% | activity, negative = cell killing [15, 21] -9.65% | activity, negative = cell killing [15, 22] -8.02% | Potency [16]

CN(C)c1ccc2nc3ccc(=[N+](C)C)cc-3sc2c1
active: Potency [1] 2.35 µM and 841 nM | Potency [2] 4.69 µM and 2.66 µM | Potency [3] 3.32 µM and 2.37 µM | Potency [4] 1.87 µM and 1.19 µM | Potency [5] 1.12 µM | Potency [17] 3.98 µM | Potency [6] 7.08 µM | Potency [7] 1.78 µM | Potency [9] 14.1 µM | Potency [10] 2 µM | Potency [11] 12.6 µM | Potency [12] 0.891 µM | Potency [13] 10 µM | Potency [14] 6.31 µM | Potency [16] 5.01 µM | Potency [18] 15.7 µM

CCN(CC)C(=S)SSC(=S)N(CC)CC
active: Potency [1] 1.18 µM and 62.4 nM and 422 nM | Potency [2] 1.32 µM and 44.2 nM and 531 nM | Potency [3] 1.05 µM and 70 nM and 473 nM | Potency [4] 935 nM | Potency [17] 7.08 µM | Potency [7] 15.8 µM | Potency [9] 8.91 µM | Potency [10] 28.2 µM | Potency [11] 4.47 µM | Potency [19] 631 nM and 1.41 µM | Potency [16] 63.1 µM
35.5 µM (active) and inactive: Potency [6]
inactive: Potency [8]

O=C(OC1C[C@H]2CC[C@@H](C1)[N+]21CCCC1)C(O)(c1ccccc1)c1ccccc1 (some centres not stated)
inactive: Potency [1] | Potency [2] | Potency [3] | Potency [4] | Potency [5] | Potency [6] | Potency [7] | Potency [8] | Potency [9] | Potency [10] | Potency [11] | Potency [12] | Potency [19] | Potency [13] | Potency [14] | activity, negative = cell killing [15, 23] -3.76% | activity, negative = cell killing [15, 24] -11.8% | activity, negative = cell killing [15, 25] -2.11% | Potency [16]

Nc1ncn([C@H]2C[C@H](O)[C@@H](CO)O2)c(=O)n1
inactive: Potency [1] | Potency [2] | Potency [3] | Potency [4] | Potency [5] | Potency [6] | Potency [7] | Potency [8] | Potency [9] | Potency [10] | Potency [11] | Potency [19] | Potency [13] | Potency [16]

CC(C)c1ccc2oc3nc(N)c(C(=O)O)cc3c(=O)c2c1
active: Potency [5] 8.91 µM | Potency [17] 6.31 µM | Potency [6] 4.47 µM | Potency [7] 7.08 µM | Potency [8] 7.94 µM | Potency [9] 7.08 µM | Potency [10] 7.94 µM | Potency [11] 6.31 µM | Potency [12] 5.62 µM | Potency [19] 7.08 µM | Potency [13] 5.01 µM | Potency [14] 7.94 µM | Potency [16] 1.78 µM
inactive: Potency [1] | Potency [2] | Potency [3] | Potency [4]

COc1cc2c(N3CCN(C(=O)Nc4ccc(OC(C)C)cc4)CC3)ncnc2cc1OCCCN1CCCCC1
inactive: Potency [1] | Potency [2] | Potency [3] | Potency [4] | Potency [5] | Potency [6] | Potency [7] | Potency [8] | Potency [9] | Potency [10] | Potency [11] | Potency [12] | Potency [19] | Potency [13] | Potency [14]

N=C(N=C(N)N)N1CCOCC1
inactive: Potency [1] | Potency [2] | Potency [3] | Potency [4] | Potency [5] | Potency [6] | Potency [7] | Potency [8] | Potency [9] | Potency [10] | Potency [11] | Potency [12] | Potency [19] | Potency [13] | Potency [14] | activity, negative = cell killing [15, 21] 4.28% | activity, negative = cell killing [15, 26] -14.6% | Potency [16]

Cc1ccc(Nc2nccc(N(C)c3ccc4c(C)n(C)nc4c3)n2)cc1S(N)(=O)=O
inactive: Potency [1] | Potency [2] | Potency [3] | Potency [4] | Potency [5] | Potency [6] | Potency [7] | Potency [9] | Potency [10] | Potency [12] | Potency [14] | activity, negative = cell killing [15, 23] -23.7%
active: Potency [19] 14.1 µM | Potency ([15]; tumour line A) 2.51 µM | Potency ([15]; tumour line D) 7.08 µM

CS(=O)(=O)OCCCCOS(C)(=O)=O
inactive: Potency [1] | Potency [2] | Potency [3] | Potency [4] | Potency [5] | Potency [6] | Potency [7] | Potency [8] | Potency [9] | Potency [10] | Potency [11] | Potency [12] | Potency [13] | Potency [14] | Potency [16]

CC(C)CC(=O)N[C@H](C(=O)N[C@H](C(=O)N[C@@H](CC(C)C)[C@@H](O)CC(=O)N[C@@H](C)C(=O)N[C@@H](CC(C)C)[C@@H](O)CC(=O)O)C(C)C)C(C)C (Isovaleryl-VV[Sta]A[Sta]-OH)
inactive: Potency [1] | Potency [2] | Potency [3] | Potency [4] | Potency [5] | Potency [17] | Potency [6] | Potency [7] | Potency [8] | Potency [9] | Potency [10] | Potency [11] | Potency [12] | Potency [13] | Potency [14] | activity, negative = cell killing [15, 23] -11.5% | activity, negative = cell killing [15, 24] -9.71% | activity, negative = cell killing [15, 27] -22.1% | activity, negative = cell killing [15, 25] -23.6% | Potency [16]

O=C(NCC1CCCCN1)c1cc(OCC(F)(F)F)ccc1OCC(F)(F)F (configuration not stated)
inactive: Potency [1] | Potency [2] | Potency [3] | Potency [4] | Potency [5] | Potency [17] | Potency [6] | Potency [7] | Potency [8] | Potency [9] | Potency [10] | Potency [11] | Potency [12] | Potency [13] | Potency [14] | activity, negative = cell killing [15, 27] 20.5% | activity, negative = cell killing [15, 25] -6.86%

O=C(c1ccccc1)c1ccc2n1CCC2C(=O)O (configuration not stated)
inactive: Potency [1] | Potency [2] | Potency [3] | Potency [4] | Potency [5] | Potency [6] | Potency [7] | Potency [8] | Potency [9] | Potency [10] | Potency [11] | Potency [12] | Potency [13] | Potency [14] | activity, negative = cell killing [15, 20] 0.506% | activity, negative = cell killing [15, 21] -13.1% | activity, negative = cell killing [15, 22] -2.23% | activity, negative = cell killing [15, 26] -11% | activity, negative = cell killing [15, 23] -9.76% | activity, negative = cell killing [15, 24] -4.33% | activity, negative = cell killing [15, 25] -1.4% | Potency [16]

CCN(CC)CCOc1ccc(Cc2ccccc2)cc1
inactive: Potency [1] | Potency [2] | Potency [3] | Potency [4] | Potency [5] | Potency [6] | Potency [7] | Potency [8] | Potency [9] | Potency [10] | Potency [13] | Potency [14]
active: Potency [16] 22.4 µM

Cc1nccn1CC1CCc2c(c3ccccc3n2C)C1=O (configuration not stated)
active: Potency ([15]; tumour line A) 11.2 µM
inactive: Potency [1] | Potency [2] | Potency [3] | Potency [4] | Potency [5] | Potency [6] | Potency [7] | Potency [8] | Potency [9] | Potency [10] | Potency [11] | Potency [12] | Potency [19] | Potency [13] | Potency [14] | activity, negative = cell killing [15, 20] -25.3% | activity, negative = cell killing [15, 21] -23.2% | activity, negative = cell killing [15, 23] -6.55% | activity, negative = cell killing [15, 24] -25.8% | activity, negative = cell killing [15, 25] -22.8% | Potency [16]

CN(C)CCCC1(c2ccc(F)cc2)OCc2cc(C#N)ccc21 (configuration not stated)
inactive: Potency [1] | Potency [2] | Potency [3] | Potency [4] | Potency [5] | Potency [7] | Potency [8] | Potency [9] | Potency [10] | Potency [12] | Potency [19] | Potency [13] | Potency [14]

Source: PubChem BioAssay (NCATS)
